Screening data deposited in PubChem by National Center for Advancing Translational Sciences (NCATS).
JMJD2E inh = JMJD2E (human) inhibition; B2RXH2; JMJD2E catalytic domain, FDH-coupled NADH fluorescence (FDH is formaldehyde dehydrogenase); Potency, µM (titrated, usually from 57.1 µM), for the others: top-dose activity change, negative = inhibition, usual class: inhibitors; 1.6% of 230,000 active; AID 2147; active = well fitted inhibition curve with a large enough effect, not every such curve was filed as active; inconclusive = small, poorly fitted or top-dose-only effect, or another doubt; inactive = no such curve, though single readings can be large or run the other way;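 also: potency is read from the fitted curve at half-maximal effect; 0% = wells with enzyme and -100% = buffer wells without enzyme; nearly all actives have a fitted effect of over 50% in size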
L3MBTL1 block = inhibitors of human L3MBTL1; AlphaScreen L3MBTL1–H3K9me1 peptide binding; 0.66% of 230,000 active; Potency, µM (top dose mostly 57.1 µM), inactives show at the highest dose activity, negative = inhibition, usual class: inhibitors; AID 485360; also: potency is read from the fitted curve at half-maximal effect; % is scaled to controls: 0 for no effect and ±100 for the full control effect; nearly all actives have a fitted effect of over 60% in size
Target sequence (Q9Y468 whole entry, looked up): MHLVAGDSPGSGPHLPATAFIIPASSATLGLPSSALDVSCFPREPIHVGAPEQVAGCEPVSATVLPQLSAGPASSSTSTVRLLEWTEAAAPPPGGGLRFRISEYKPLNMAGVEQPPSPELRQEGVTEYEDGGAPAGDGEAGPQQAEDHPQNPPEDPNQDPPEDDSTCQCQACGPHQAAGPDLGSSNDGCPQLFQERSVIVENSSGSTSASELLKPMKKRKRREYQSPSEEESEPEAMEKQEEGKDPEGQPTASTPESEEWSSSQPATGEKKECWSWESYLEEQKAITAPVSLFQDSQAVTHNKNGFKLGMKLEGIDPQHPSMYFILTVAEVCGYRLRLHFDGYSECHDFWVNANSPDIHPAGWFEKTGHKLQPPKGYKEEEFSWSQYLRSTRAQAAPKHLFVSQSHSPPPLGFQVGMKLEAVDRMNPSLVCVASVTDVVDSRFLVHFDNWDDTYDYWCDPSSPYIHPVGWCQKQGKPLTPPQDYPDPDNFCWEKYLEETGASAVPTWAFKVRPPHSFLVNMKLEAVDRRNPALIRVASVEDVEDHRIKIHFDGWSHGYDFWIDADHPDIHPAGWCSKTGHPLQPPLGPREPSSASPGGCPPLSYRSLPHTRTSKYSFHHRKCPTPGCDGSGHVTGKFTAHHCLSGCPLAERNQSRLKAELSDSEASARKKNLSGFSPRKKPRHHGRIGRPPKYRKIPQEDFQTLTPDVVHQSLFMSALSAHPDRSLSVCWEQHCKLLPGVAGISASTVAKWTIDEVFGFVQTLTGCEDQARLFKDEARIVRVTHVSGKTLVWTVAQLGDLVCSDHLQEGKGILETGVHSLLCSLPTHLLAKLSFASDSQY
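AlphaScreen proximity signal between nickel-chelate acceptor and streptavidin donor beads (final 10 ug/mL) reports binding of 50 nM L3MBTL1 to 75 nM biotin-H3 K9me1 peptide; complex incubated with compounds 30 min at room temperature; cefsulodin titration as control.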
JMJD2A Tudor inh = blocks the human JMJD2A Tudor domain | O75164 | AlphaScreen JMJD2A-Tudor / H3K4me3 peptide binding | Potency, µM (series often up to 114 µM), for the others: at the top dose activity change, negative = inhibition, hits mostly inhibitors | 4.4% of 390,000 active | AID 504339; also: potency is read from the fitted curve at half-maximal effect; % is scaled to controls: 0 for no effect and ±100 for the full control effect; nearly all actives have a fitted effect of over 50% in size
BAZ2B block = inhibitors of human BAZ2B bromodomain | 4.4% of 360,000 active | AlphaScreen BAZ2B-H3K14Ac peptide displacement | Potency, µM (titrated, usually from 114 µM), for inactives: at the top dose activity change, negative = inhibition, most hits filed as inhibitors; also: potency is read from the fitted curve at half-maximal effect; % is scaled to controls: 0 for no effect and ±100 for the full control effect; nearly all actives have a fitted effect of over 60% in size
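AlphaScreen displacement: compounds (up to 110uM) incubated 30 min at room temperature with a preformed 50 nM BAZ2B/50 nM biotinylated H3K14Ac peptide complex in PBS pH 7.4 with Tween-20. Donor and acceptor beads at 10 ug/mL final added, 20 min light-protected before reading.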
HP1b chromo inh = inhibitors of HP1-beta chromodomain binding to methylated histone tails. P83916. AlphaScreen HP1-beta / biotin-H3K9me3 peptide binding. Potency, µM (series often up to 114 µM), for the others: at the top dose activity change, negative = inhibition, most hits filed as inhibitors. 0.56% of 390,000 active. AID 540317; also: potency is read from the fitted curve at half-maximal effect; nearly all actives have a fitted effect of over 70% in size
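Compound inhibition of the preformed complex between 50 nM HP1-beta and 50 nM biotinylated H3K9me3 peptide was read by AlphaScreen. Buffer was PBS pH 7.4 with 0.01% Tween-20. Incubations ran 30 min at room temperature, with 10 ug/mL donor/acceptor beads.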
PI5P4K alpha inh = PI5P4K alpha (human) kinase inhibition. P48426. PI5P4Kalpha enzyme, ADP-Glo luminescence, 60 min; active compounds read low. max response, %. 1.2% of 330,000 active. AID 652105; active = max response of -50% or lower; inconclusive = between -30% and -50%; inactive = -30% or higher; also: value at the top dose of about 77 µM; % is scaled to controls: 0 for no effect and ±100 for the full control effect
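PI5P4Kalpha ADP-Glo assay; 5 microM ATP final; 60 min RT reaction; HEPES pH 7.4/EGTA/CHAPS, 5% DMSO; controls lacking substrate or enzyme; luminescent end-point.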
* hit, by the source's call; ? = inconclusive; nt = no result shown; [ ] = remark or other dose. An excerpt weighted towards active compounds, which were near 5.7% of everything screened. Unless noted, calls follow the shape of the dose curve; as a rule, active = well fitted inhibition curve with a large enough effect; inconclusive = small, poorly fitted or top-dose-only effect; inactive = no such curve, though single readings can be large or run the other way.

SMILES	JMJD2E inh	L3MBTL1 block	JMJD2A Tudor inh	BAZ2B block	HP1b chromo inh	PI5P4K alpha inh
CC(NCC(O)COc1ccccc1)C1COc2ccccc2O1 (stereo unspecified)	nt	nt	-7%	-17%	23%	9
Cc1cccc(-c2noc(-c3ccccc3OCC(=O)Nc3ccc([N+](=O)[O-])cc3)n2)c1	nt	nt	28µM*	-34%	-15%	nt
Cc1sc2ncn(CC(=O)Nc3ccc(C(F)(F)F)cc3)c(=O)c2c1S(=O)(=O)N1CCN(C)CC1	nt	nt	-17%	-8%	-6%	nt
CC1=CC(c2ccc(Cl)cc2)n2nc(NC(=O)CCCC(=O)O)nc2N1 (stereo unspecified)	nt	nt	25µM*	?	-3%	5
Brc1ccc2c(c1)C(c1cccs1)=NNC(c1cccnc1)=N2	6%	-8%	-25%	4%	20%	0
Cc1cc(C)c(C)c(OCCCCn2cnc3ccccc3c2=O)c1	-3%	7%	5%	24%	43%	nt
CCCOc1ccc(C(=O)NNC(=O)c2cccc(S(=O)(=O)N3CCN(C(C)=O)CC3)c2)cc1OC	nt	-3%	1%	5%	35%	4
Cc1nc2sc(-c3ccccc3)cc2c(=O)n1N	?	7%	-12%	5%	44%	?
COc1ccc(-n2c(-c3ccc(C)cc3)n[nH]c2=S)cc1	-5%	-1%	20µM*	-7%	-1%	-10
O=C(O)c1c2c(nc3ccc(S(=O)(=O)N4CCC(C(=O)NC5CCCCCC5)CC4)cc13)CCCC2	-5%	nt	?	50µM*	4%	-27
CN1C(=O)/C(=C2\SC(=S)N(C(CCC(=O)O)C(=O)O)C2=O)c2ccccc21 (stereo unspecified)	13µM*	-8%	4%[11.4 µM]	?	16%	-8
C=C(C)C(=O)Nc1cccc(C2=NOC3(C2)C[C@H](C(N)=O)N(C(=O)c2ccccc2C(=O)c2ccccc2)C3)c1 (stereo partly specified)	-13%	nt	7.9µM*	10µM*	?	-26
O=C1COc2ccc(N3C(=O)C=CC3=O)cc2N1	1%	-13%	nt	100µM*	nt	nt
CSc1nc2ccc(NC(=O)c3ccco3)cc2s1	2%	13%	-12%	-5%	29%	-5
C/C(=N\NC(=O)c1nnn(-c2nonc2N)c1CN1CCCCC1)c1ccccc1O	nt	nt	?	45µM*	21%	1
CCCCCCCn1c2c(c(=N)c3c1CCC3)CCCC2	3.5µM*	-12%	1%	?	24%	-8
COc1ccc2[nH]c3c(C)c4ccncc4c(C)c3c2c1	8.9µM*	-1%	-31%	?	16%	?
Cc1[nH][nH]c(=O)c1C(c1c(C)[nH][nH]c1=O)c1cn(Cc2cccc3ccccc23)c2ccccc12	28%	?	-27%[11.4 µM]	?	28µM*	?
O=S(=O)([O-])CCC[n+]1c(/C=C\Nc2ccccc2)oc2ccc(-c3ccccc3)cc21	-5%	?	nt	79µM*	nt	nt
CC(C)C[C@@H](CN)NC(=O)c1nc[nH]c1C(=O)N[C@@H](C)C(=O)CNC[C@H](C)NC(=O)c1nc[nH]c1C(=O)N[C@@H](CC(C)C)C(=O)O	nt	nt	50µM*	nt	51%	-21
Cc1ccc(OCC(=O)Nc2ccccc2C(=O)OCc2cc(=O)n3ccsc3n2)cc1C	nt	nt	-16%	-4%	10%	nt
CNC(=S)/N=C/NOCc1ccc(Cl)cc1Cl	8%	37%	16%	-2%	32%	-3
CCc1ccc(C(=O)NC2=NC(c3cc(OC)ccc3OC)CC(=O)N2)cc1 (stereo unspecified)	nt	nt	3%	1%	28%	nt
CCOC(=O)COc1ccc(Br)cc1/C=C/c1[nH]c(=O)[nH]c(=O)c1[N+](=O)[O-]	?	nt	-13%	13%	-17%	-59*
O=C(O)c1ccccc1NS(=O)(=O)c1ccc(NN=Cc2cccc(Cl)c2)c([N+](=O)[O-])c1	nt	-26%	18µM*	nt	79µM*	-66*
SMILES	JMJD2E inh	L3MBTL1 block	JMJD2A Tudor inh	BAZ2B block	HP1b chromo inh	PI5P4K alpha inh
O=C1COc2ccccc2N1Cc1c(F)cccc1Cl	nt	nt	8%	12%	39%	5
O=[N+]([O-])c1cc(/C=N/n2cnnc2)ccc1N1CCCC1	-5%	-8%	-24%	-38%	49%	-4
C#CCNC(=O)C1=C[C@H](c2cn(C(C)=O)c3ccccc23)C[C@H](OCc2ccc(CO)cc2)O1	?	0%	-16%	?	27%	2
CCOC(=O)c1ccc(NCC(O)COc2ccccc2)cc1 (stereo unspecified)	1%	13%[11.4 µM]	-4%	3%	9%	3
O=C(C[C@H]1C[C@H](C(=O)N2CCOCC2)[C@@]2(CCC3CCCC3)c3[nH]c4cc(-c5ccco5)ccc4c3CCN2C1=O)NCCc1ccccn1	nt	?	?	nt	?	-6
COc1ccc(S(=O)(=O)N2CCOCC2)cc1NC(=O)c1sccc1C	nt	-4%	7%	7%	42%	1
Cc1c(Cl)sn(-c2ccc(Cl)cc2)c1=O	-1%	-5%	3.2µM*	40µM*	?	-73*
Cn1nnnc1Sc1ncnc2scc(-c3ccc(C(=O)OC(C)(C)C)cc3)c12	nt	nt	-26%	nt	nt	nt
COc1ccc(Nc2ccc(C(=O)O)cc2[N+](=O)[O-])cc1	13%	-1%	-4%	-30%	16%	-18
COc1cc(-c2ccc3ncnc(N(C)Cc4csc(C)n4)c3c2)cc(OC)c1OC	nt	nt	-21%	nt	nt	nt
C/C(=C\C(=O)c1ccc(C)cc1)Nc1cccc(O)c1	3%	0%	?	50µM*	-21%	nt
COc1ccc(CCN2CC(C(=O)NC3CCCCC3)CC2=O)cc1OC (stereo unspecified)	1%	nt	2%	50µM*	41%	1
Cc1ccc(N=C2C(=S)N(c3ccc(C)cc3)C(=N)N2/N=C/c2ccc(Cl)cc2)cc1	-3%	-23%	?	?	3.5µM*	-14
O=C(COCc1cc(-c2cccs2)on1)Nc1ccc(OC(F)(F)F)cc1	nt	nt	-5%	5%	14%	nt
Cc1cccc(S(=O)(=O)NNC(=O)Cc2cccn2C)c1	-6%	2%	40µM*	-28%	-30%	?
Cc1cc(OCC(=O)NC2CCN(Cc3ccccc3)CC2)c2c(C)cc(=O)oc2c1	nt	nt	-18%	-2%	56%	-3
Cc1cccc(N2CCN(C(=O)c3ccc4c(c3)N(Cc3cccc(Cl)c3)C(=O)c3ccccc3S4=O)CC2C)c1 (stereo unspecified)	nt	nt	-19%	-18%	40%	nt
COc1ccc(NC(=O)CCl)cn1	?	nt	nt	79µM*	nt	nt
O=C(Nc1c2c(nn1-c1ccc(Cl)cc1)CS(=O)(=O)C2)c1cccc(F)c1	nt	nt	-19%	-1%	17%	nt
O=C(Nc1ccc(F)cc1)c1nc[nH]c1C(=O)O	nt	nt	10µM*	4.5µM*	96%	?
COc1ccc(NC(=O)CCc2c(C)nn(-c3ccc(N4CCOCC4)nn3)c2C)cc1Cl	nt	nt	-34%	-28%	6%	nt
